From PubChem BioAssay AID1850 (Southern Research Specialized Biocontainment Screening …, 2009)
Among all 310,000 compounds or so, about 1,000 (0.32%) were called active. Only a sample is shown. Potency and affinity values are given separately. A number with no mark means an inactive call. No rule for the calls is given here.

Experiment: Inhibition of PhoP regulon, Salmonella typhi GFP reporter cells, confirmation, 4 h (AID 1850);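 also: 0% = induced wells with vehicle and 100% = uninduced wells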
Conditions: Salmonella Typhi PhoP-promoter GFP reporter, fluorescence, at 50 µM, hits give high values

| SMILES | inhibition |
| --- | --- |
| CCc1ccc(NC2=NCCCS2)cc1 | 39.5% |
| COC(=O)[C@@H](N)CCCN=C(N)N[N+](=O)[O-] | -16.2% |
| CCCCC(CC)COC(=O)c1ccccc1C(=O)OCC(CC)CCCC (centres undefined) | -4.54% |
| CCOc1ccc(OCCSc2nc(N)cc(=O)[nH]2)cc1 | 12.9% |
| C=CCNC(=O)c1cc2cccc(OC)c2oc1=O | -9.75% |
| COCC(=O)NNS(=O)(=O)c1ccccc1[N+](=O)[O-] | 0.41% |
| CC1CCN(c2c(NCC3CCC(C(=O)NCc4ccccc4)CC3)c(=O)c2=O)CC1 (centres undefined) | -9.12% |
| S=C(NC1CC2CCC1C2)N1CCN(c2cccc(Cl)c2)CC1 (centres undefined) | 15.8% |
| Cc1c(-n2cc(C(=O)O)c(=O)c3cc(F)c(N4CCCC(O)C4)c(F)c32)c(=O)n(-c2ccccc2)n1C (centres undefined) | 2.49% |
| O=S(=O)(c1ccc(F)c(F)c1F)N1CCN(C(=S)NC2CC3CCC2C3)CC1 (centres undefined) | 3.26% |
| COc1ccc(-c2noc(N3CCCC(C(=O)Nc4ccccc4F)C3)n2)cc1 (centres undefined) | 4.79% |
| CC1CCCN(C(=S)NCc2ccccc2)C1 (centres undefined) | -5.12% |
| Cc1ccccc1N1C(=O)c2sc3nc4c(c(=O)n3c2C1=O)CCC4 | 0.93% |
| O=C(OCCN=C1NS(=O)(=O)c2ccccc21)c1ccco1 | 5.3% |
| O=C(c1cccc(S(=O)(=O)N2CCCC2)c1)N1CCN(c2ccccc2F)CC1 | -7.17% |
| O=C(CSc1nc2[nH]ncc2c(=O)n1-c1ccc(Cl)c(Cl)c1)NCc1ccccc1Cl | -3.93% |
| C/C(=N\NC(=O)c1cccnc1)c1ccccc1 | -2.72% |
| CC(=O)Nc1ccc(S(=O)(=O)NCC2CCC(C(=O)NCCCN3CCCC3=O)CC2)cc1 (centres undefined) | -3.51% |
| COc1ccc(S(=O)(=O)N2CCc3ccccc32)cc1C(=O)O | 0.91% |
| O=C(NCc1cccnc1)c1cc(Sc2ccc(F)cc2F)nc2ccccc12 | -9.05% |
| COc1ccc(CC(=O)NNC(=S)NC(=O)c2cccnc2)cc1 | 9.02% |
| Cc1n[nH]c(C)c1CCNC(=O)C1CCC(=O)N(CCc2cccc(F)c2)C1 (centres undefined) | -2.89% |
| CCn1cc(C(=O)O)c(=O)c2cnc(N3CCN(C(=S)Nc4ccc(F)cc4)CC3)nc21 | -5.98% |
| COC(=O)C(C)NC(=S)N1CC2C[C@@H](C1)Cn1c2cccc1=O (some centres undefined) | 3.1% |
| COC(=O)CC1C(=O)NCCN1C(=S)Nc1ccc(F)cc1 (centres undefined) | 4.44% |

| SMILES | inhibition |
| --- | --- |
| COC(=O)C1=C(N)Oc2cc(N(C)C)ccc2C1c1ccccc1OC (centres undefined) | -7.55% |
| Cc1ccc(CNC(=O)CSCc2ccccc2F)cc1 | 3.95% |
| Cc1ccccc1N1CC(C(=O)NC2CCCC2)CC1=O (centres undefined) | -18.4% |
| CCCNC(=O)COc1coc(CN2CCN(c3cccc(Cl)c3)CC2)cc1=O | 9.58% |
| Cc1c(NC(=O)c2nn3c(c2Br)NC(c2ccccc2)CC3C(F)(F)F)c(=O)n(-c2ccccc2)n1C (centres undefined) | -3.46% |
| c1cc2ccc3ccc(CN4CCOCC4)c4ccc(c1)c2c34 | -8.34% |
| OC1CCCN(Cc2cccc3ccccc23)C1 (centres undefined) | -1.87% |
| Cc1nnc(NC(=O)CCSc2ccc(Cl)cc2)s1 | -3% |
| CSc1ccc2c(c1)C(N1CCN(C)CC1)Cc1ccccc1S2 (centres undefined) | 12.9% |
| CN1CCN(CCOC2Cc3ccccc3Sc3ccc(Cl)cc32)CC1 (centres undefined) | -19.4% |
| CC(C)c1ccc2c(c1)C(N1CCN(C)CC1)Cc1cccnc1S2 (centres undefined) | 15.7% |
| Fc1ccc2c(c1)Sc1ccc(Cl)cc1CC2N1CCN(CCC2OCCO2)CC1 (centres undefined) | 12.3% |
| COCCCN1CCN(C2Cc3ccccc3Sc3ccc(Cl)cc32)CC1 (centres undefined) | 1.9% |
| COc1ccc2c(c1)CC(N1CCN(C)CC1)c1cc(OC)ccc1S2 (centres undefined) | 21.4% |
| Cc1cc(C)c(C(=O)/C=C/c2cccc3ccccc23)c(=O)[nH]1 | -11.9% |
| CCn1c(=O)cc(SCC(=O)N2CCOCC2)c2ccccc21 | 0.81% |
| Cc1cccc(OCCc2c(C)[nH]c(=S)[nH]c2=O)c1 | -1.55% |
| NC(=O)CSc1nnc(Cn2c(=O)sc3ccccc32)n1CCc1ccccc1 | 1.95% |
| COc1cccc(NC(=O)CCCCCN2C(=O)[C@@H]3Cc4ccccc4CN3C2=O)c1 | 6.78% |
| CCN1C(=O)CSC1=Nc1ccc(OC)cc1 | -7.25% |
| COc1cc(OC)c(OC)cc1CNCCNC(=O)c1nonc1N | 6.25% |
| CN1CCN(C2Cc3ccc(F)cc3Sc3cc(F)c(Cl)cc32)CC1 (centres undefined) | 8.23% |
| CCOC(=O)c1cccnc1NC(=O)c1ccccc1 | -7.33% |
| COc1ccccc1C(=O)NC(C(=O)NCCc1nc2ccccc2[nH]1)=C(C)C | -1.36% |
